Assay outcomes as filed in PubChem.
Most compounds without a hit are left out; they make up all but 19% or so of the library.
HT1080-NT tox: kills 2HG-producing HT-1080-NT fibrosarcoma cells | HT-1080-NT fibrosarcoma viability, CellTiter-Glo ATP luminescence, 48 h | Potency, µM (titrated, usually from 46.1 µM), for the others: at the highest dose activity, negative = less viability, actives largely listed as cytotoxic | 360,000 tested, 1.6% active | AID 686970;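 note: NT is the 2HG producing partner of a matched IDH1 knockdown line; potency is the fitted concentration of half-maximal effect; 0% = DMSO-treated cells and -100% = media-only wells without cells; nearly all actives have a fitted effect of over 55% in size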
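750 cells/well, RPMI + 5% FBS; 2 h settle, compound pin-transfer, 48 h at 37 degrees C. CellTiter-Glo 10 min RT, luminescence. Normalized to DMSO and media-only wells.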
ELG1 DNA repair: blocks ELG1-dependent DNA repair in HEK293T cells; Potency, µM (series often up to 46.1 µM), without a hit: top-dose activity change, negative = inhibition, usual class: inhibitors; HEK293T ELG1-luciferase reporter, luminescence, 16 h; DNA damage induced by 5-fluorouridine; 330,000 tested, 2.3% active; AID 504467; note: potency is the fitted concentration of half-maximal effect; nearly all actives have a fitted effect of over 55% in size
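Reporter activity after DNA damage by 5-fluorouridine is monitored. Compound-treated cells incubate 16 hr at 37 °C, then ONE-Glo is added for 30 min before luminescence reading.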
IL-1B inflam inh: inflammasome signaling inhibition, IL-1 beta readout. THP-1 LPS/ATP IL-1B secretion, AlphaLISA, 16 h; stronger effect = lower value. activity change, % at 57.5 µM. 360,000 tested, 4.7% active. AID 743279; in the data active = activity change below about -50%; inconclusive = mostly about -30% to -49%
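Secreted IL-1B measured by AlphaLISA bead assay after 16 h compound exposure of THP-1 cells; compounds (final up to 57.5 uM) added 1 h before LPS (250 ng/mL) and ATP (1.25 mM) stimulation; lower signal means less secretion.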
HT1080 IDH1KD tx: toxicity to HT-1080 IDH1 knockdown cells (counter line) | Potency, µM (doses to about 46.1 µM), without a hit: at the top dose activity, negative = toxicity, hits mostly cytotoxic | AID 686971 | 360,000 tested, 2% active | HT-1080 IDH1 knockdown viability, ATP luminescence, 48 h;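 note: potency is the fitted concentration of half-maximal effect; 0% = DMSO wells and -100% = cell-free medium wells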
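Viability of IDH1-knockdown HT-1080 fibrosarcoma cells was assessed by CellTiter-Glo after 48 h at 37 °C with titrated compound; concentration-effect curves were classified by fit quality and response size.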
DT40 TDP1 no CPT: qHTS for Inhibitors of human tyrosyl-DNA phosphodiesterase 1 (TDP1): qHTS in cells in absence of CPT | DT40 Tdp1-/- hTDP1 cells, no CPT, ATP luminescence, 48 h | Potency, µM (highest dose often 46.2 µM), without a hit: top-dose activity change, negative = growth inhibition, most hits filed as inhibitors | 420,000 tested, 15% active; note: potency is the fitted concentration of half-maximal effect; nearly all actives have a fitted effect of over 55% in size
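Camptothecin absent (DMSO only). Human TDP1-complemented DT40 knockout cells, 400 cells/well, 37 °C for minimum 48 hr; ATP measured via CellTiter-Glo, 30 min dark incubation, luminescence.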
TDP1 cell CPT: DT40-hTDP1 cell growth loss with CPT; chicken DT40 Tdp1-/-;hTDP1 cells + 20 nM CPT, ATP luminescence, 48 h; Potency, µM (series often up to 46.2 µM), without a hit: at the highest dose activity change, negative = growth inhibition, usual class: inhibitors; 420,000 tested, 12% active; note: potency is the fitted concentration of half-maximal effect; nearly all actives have a fitted effect of over 55% in size
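Cell growth measured by CellTiter-Glo luminescence after a minimum 48 h, 37 C compound exposure with 20 nM CPT in Tdp1-knockout DT40 cells stably expressing hTDP1, seeded 400/well; qHTS titration format.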
The depositor's hits bear a star; ? = inconclusive; / = no result given. Unless noted, calls come from the whole dose curve; as a rule, active = well fitted curve in the direction sought with a large enough effect; inconclusive = small, poorly fitted or top-dose-only effect, or another doubt; inactive = no such curve, though single readings can be large; an effect the other way counts as inactive or inconclusive. Unless noted, % is set by controls: 0 for no effect and ±100 for the full control effect.

SMILES	HT1080-NT tox	ELG1 DNA repair	IL-1B inflam inh	HT1080 IDH1KD tx	DT40 TDP1 no CPT	TDP1 cell CPT
Cn1cc(S(=O)(=O)N2CCCCCC2)cc1C(=O)N1CCN(c2cccc(Cl)c2)CC1	/	/	/	/	?	15µM*
Cc1cc2nc(-c3cccc(NC(=O)c4cccc5ccccc45)c3)oc2cc1C	/	/	/	/	-16%	-17%
O=C(/C=C/Nc1cccc(C(F)(F)F)c1)c1ccco1	10%	?	14	6%	-14%	16%
COc1ccc(Nc2nc(NCc3ccco3)nc(N3CCOCC3)n2)cc1	-13%	?	-57*	-11%	?	?
Cc1cc(Br)ccc1NC(=O)CN(C)C(=O)C1CCN(C(=O)c2ccc(Cl)cc2)CC1	-5%	/	-27	-4%	?	?
Cc1ccc(C(C(=O)NC2CCCCC2)N(CCCN2CCOCC2)C(=O)c2snc(C(N)=O)c2N)cc1 (centres undefined)	15%	0%	4	17%	6%	-4%
Fc1ccccc1N1CCN(c2c3c(nc4nncn24)CCC3)CC1	/	/	/	/	21µM*	?
Cc1ccc(NC(=S)Nn2cnnc2)c(C)c1	/	4%	/	/	/	/
c1ccc2c(c1)[nH]c1nc(SCCN3CCOCC3)nnc12	-2%	-5%	28	-3%	?	-21%
CC1=C(C(=O)N2CCCCCC2)CC(CC(=O)NCC2CCCCC2)C(=O)N1CCCN1CCCC1=O (centres undefined)	16%	/	-9	6%	-23%	-9%
CC(C)C[C@@H](CN1CCC[C@H]1CN1C(=O)C(=O)NC[C@@H]1Cc1ccccc1)N1C[C@H](Cc2ccc(O)cc2)N(CC2CCCCC2)C(=O)C1=O	?	/	-19	?	?	?
Cc1ccc(-c2nc3c4ccccc4n(CC(=O)N4CCN(c5ccccc5F)CC4)c(=O)n3n2)cc1	/	/	/	/	-12%	-17%
Cc1ccc(CN2CCSc3ccc(C(=O)Nc4ccc(F)cc4F)cc32)cc1	/	/	/	/	?	16µM*
Cn1ccnc1C(=O)C1CCCN(Cc2cn[nH]c2-c2ccc(-c3ccccc3)cc2)C1 (centres undefined)	?	-11%	?	?	?	?
COc1cc(C2C(C#N)=C(N)N(c3sc4c(c3C#N)CCCC4)C3=C2C(=O)CC(C)(C)C3)cc(OC)c1OC (centres undefined)	-25%	4%	64	?	16µM*	21µM*
CCN(Cc1ccccc1)C(=O)c1cc(S(=O)(=O)N2CCOCC2)ccc1N1CCCC1	0%	4%	-9	0%	16µM*	?
C=C[C@]1(C)C=C2C(=O)[C@@]3(O)OC(=O)[C@@]4(CCCC(C)(C)[C@H]34)[C@@]2(O)CC1	2.9µM*	/	-113*	2.9µM*	1.6µM*	0.65µM*
O=C(NCc1cccnc1)/C(=C/c1ccc(Cl)cc1)NC(=O)c1ccccc1	0%	15%	-4	9%	-24%	23µM*
C/C(=N\NC(=S)NC1CCCCC1)c1cccc(Br)c1	20%	?	-2	18%	16µM*	?
COc1ccccc1/C=N/NC(=O)c1cc2c(OC)c(OC)ccc2[nH]1	7.3µM*	-13%	32	4.1µM*	3.3µM*	4.1µM*
Cc1ccc(S(=O)(=O)CCC(=O)OCCOc2cccc(Br)c2)cc1	-2%	11%	20	-1%	-25%	12%
O=C(C(=O)N1CCC(Cc2ccccc2)CC1)c1cccc(Br)c1	1%	/	-18	?	?	?
O=C(Cc1c[nH]c2ccccc12)N[C@@H](Cc1c[nH]c2ccccc12)C(=O)O	-2%	8%	13	8%	-2%	1%
Cc1ccc(Cc2c(-c3ccc(Cl)cc3)nc3c(Cl)cc(C(F)(F)F)cn23)cc1	15%	/	4	13%	18µM*	?
CC(=O)C[C@@H](O)CC(=O)[C@@H]1OC(=O)[C@H](C)CCCCc2ccccc21	0%	17%	10	-1%	0%	22%
SMILES	HT1080-NT tox	ELG1 DNA repair	IL-1B inflam inh	HT1080 IDH1KD tx	DT40 TDP1 no CPT	TDP1 cell CPT
Clc1cccc(-n2ncc3c(NC4CCCCC4)ncnc32)c1	/	/	/	/	18µM*	?
CCCCCCN1C=CC(=C2C(=O)c3ccccc3C2=O)C=C1	2%	?	-12	2%	?	?
Cn1nc(C(=O)NCc2ccc(F)cc2)c2c1-c1ccccc1S(=O)(=O)C2	6%	7%	14	2%	-9%	-11%
COc1ccccc1Cn1cc(C(=O)c2ccc(Cl)cc2)c(=O)c2ccccc21	/	/	/	/	15µM*	23µM*
CC1(C(=O)NS(=O)(=O)c2ccccc2)CCN1C(=O)C1(c2ccc(Cl)cc2)CC1 (centres undefined)	-4%	/	15	16%	0%	?
CCC(C)c1ccc(N(C(=O)c2ccco2)C(C(=O)NC2CCCC2)c2cccnc2)cc1 (centres undefined)	-1%	?	-21	-22%	16µM*	18µM*
Cc1ccc(S(=O)(=O)N=Nc2c(O)[nH]c3ccccc23)cc1	-1%	1%	13	11%	-1%	-26%
O=C(Nc1cccc(-n2cccn2)c1)C1CCCN(Cc2ccccc2F)C1 (centres undefined)	1%	?	-11	7%	?	21µM*
Cc1c(C(=O)N2CCC(C(=O)Nc3ccc(F)c(Cl)c3)CC2)sc2nc[nH]c(=O)c12	/	/	/	/	-29%	-29%
COc1ccc(-c2nc(CSc3nncn4c3cc3sccc34)c(C)o2)cc1OC	/	/	/	/	2.6µM*	1.8µM*
CC(C)CC(=O)Nc1nnc(SCC(=O)Nc2nccs2)s1	3%	0%	-9	-1%	0%	-8%
CC(C)NC(=O)C1(C)CCCCN1Cc1ccc(OCc2ccccc2)cc1 (centres undefined)	?	/	2	?	1.6µM*	2.3µM*
COc1cc(CC(=O)OCc2cccc([N+](=O)[O-])c2)cc(OC)c1OC	2%	9%	11	-15%	?	0%
O=C(CN(CCc1ccccc1)Cc1ccccc1)Oc1ccccc1P(=O)(O)O	11%	17%	6	5%	4%	-9%
Cc1ccc(NC(=O)Cn2c(O)c(N=NC(=O)c3ccncc3)c3ccccc32)cc1	14%	13%	53	13%	-2%	?
Cc1ccc(NC(=O)c2ccc(NCCCN3CCC(C)CC3)c([N+](=O)[O-])c2)cc1F	?	?	?	?	8.2µM*	4.6µM*
O=C(NCc1ccc2c(c1)OCO2)C(=O)NCC1OCCCN1S(=O)(=O)c1ccccc1 (centres undefined)	-10%	/	-6	-4%	-25%	-3%
COc1ccccc1NS(=O)(=O)c1cc(NC(=O)c2ccc(Cl)nc2)ccc1Cl	?	13µM*	-63*	?	7.3µM*	9.2µM*
